# According to PubChem BioAssay (NCATS):
# Results filed as inconclusive are left out. The source made the active and inactive calls. Unless noted, calls follow the shape of the dose curve; as a rule, active = well fitted curve in either direction with a large enough effect (not every such curve was filed as active); inconclusive = small, poorly fitted or top-dose-only effect, or another doubt; inactive = flat fitted curve, though single readings scatter.
# What was measured:
# [1] = biological target: Lysosomal acid glucosylceramidase (Homo sapiens) (UniProt P04062); experiment: Glucocerebrosidase-p2 (AID 348; in the data active = potency below about 10 µM; also: potency is read from the fitted curve at half-maximal effect); settings: purified GBA, blue fluorogenic substrate, 40 min
# Lysosomal acid glucosylceramidase (Homo sapiens), sequence (P04062 whole entry, looked up): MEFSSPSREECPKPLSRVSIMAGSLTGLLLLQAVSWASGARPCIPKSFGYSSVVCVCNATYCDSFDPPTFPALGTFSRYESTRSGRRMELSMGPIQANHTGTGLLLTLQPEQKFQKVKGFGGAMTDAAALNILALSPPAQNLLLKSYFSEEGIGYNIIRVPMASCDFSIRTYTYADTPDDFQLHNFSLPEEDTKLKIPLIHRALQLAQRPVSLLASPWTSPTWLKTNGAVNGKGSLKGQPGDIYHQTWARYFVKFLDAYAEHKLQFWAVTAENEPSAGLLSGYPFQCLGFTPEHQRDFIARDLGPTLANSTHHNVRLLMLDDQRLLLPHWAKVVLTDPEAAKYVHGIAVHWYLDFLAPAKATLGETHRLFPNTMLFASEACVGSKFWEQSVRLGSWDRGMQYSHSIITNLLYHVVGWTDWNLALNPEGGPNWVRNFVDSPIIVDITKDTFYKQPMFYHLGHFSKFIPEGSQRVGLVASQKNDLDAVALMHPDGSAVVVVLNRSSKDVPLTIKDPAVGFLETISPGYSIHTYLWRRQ
# Outline: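 Normal human glucocerebrosidase (0.2 nM) with blue fluorogenic substrate (80 uM final) in citrate/phosphate pH 5.9 with 10mM sodium taurocholate, 0.01% tween-20; 40 min RT, NaOH/glycine stop; fluorescence Ex 365/Em 440; AC50 from a titration from 0.6 nM upwards.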
# [2] = AP1 Signaling Pathway (AID 357); settings: ME-180 AP-1-bla reporter, EGF-induced, beta-lactamase ratio, 5 h; at 7.69 µM (top of the series) unless noted;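 also: ME-180 reporter cells stimulated with EGF at its EC50 level; % is scaled to controls: 0 for no effect and ±100 for the full control effect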
# Outline: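 In this screen, ME-180 cells in Opti-MEM with 0.5% dialyzed FBS received EC50 EGF and compound titrations for 5 h. AP-1 reporter beta-lactamase was detected via CCF4 ratio, giving AC50 for positive and negative modulators.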
# [3] = biological target: Cytochrome P450 1A2 (Homo sapiens) (UniProt P05177); experiment: p450-cyp1a2 (AID 410; calls by dose curve; also: potency is read from the fitted curve at half-maximal effect;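 as to activity change, negative = inhibition: -100% = full effect of reference inhibitor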); settings: recombinant CYP1A2, luciferin-ME demethylation, luminescence; series mostly up to 57 µM
# Cytochrome P450 1A2 (Homo sapiens), sequence (P05177 whole entry, looked up): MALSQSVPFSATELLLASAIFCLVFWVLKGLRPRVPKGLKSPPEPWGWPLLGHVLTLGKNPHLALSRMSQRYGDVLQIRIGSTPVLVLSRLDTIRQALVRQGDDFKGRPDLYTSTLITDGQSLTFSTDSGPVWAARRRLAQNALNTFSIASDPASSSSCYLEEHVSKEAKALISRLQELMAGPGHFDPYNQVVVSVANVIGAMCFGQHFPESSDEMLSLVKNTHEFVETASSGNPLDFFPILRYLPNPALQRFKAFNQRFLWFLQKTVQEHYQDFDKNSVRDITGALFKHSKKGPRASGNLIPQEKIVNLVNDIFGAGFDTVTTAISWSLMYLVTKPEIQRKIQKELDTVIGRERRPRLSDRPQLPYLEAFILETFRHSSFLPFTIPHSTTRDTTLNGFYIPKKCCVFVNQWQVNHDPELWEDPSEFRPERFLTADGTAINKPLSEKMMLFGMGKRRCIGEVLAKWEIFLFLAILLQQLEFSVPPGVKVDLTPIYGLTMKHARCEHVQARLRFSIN
# Outline: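 20nM CYP1A2, 100uM Luciferin-ME (=Km), 100mM KPO4; cpd 10 min RT; +NADPH regen, 60 min RT; stop/detect 20 min; luminescence. Normalized to furafylline 57 uM = full inhibition.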
# [4] = Stat Signaling Pathway (AID 446); settings: ME-180 (cervical carcinoma) SIE beta-lactamase reporter, IL-6 stimulated, 5 h; at 7.69 µM (top of the series) unless noted;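 also: ME-180 cervical cancer cells given 40 pM IL-6 alongside compound; SIE-controlled beta-lactamase reporter measured as 460/530 nm FRET emission ratio; % is scaled to controls: 0 for no effect and ±100 for the full control effect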
# Outline: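 Normalization used AC90 stimulation (300 pM IL-6) and AC90 inhibition (125 nM pan-JAK inhibitor at 40 pM IL-6). The underlying signal is SIE-driven beta-lactamase in ME-180 cells after 5 h IL-6 exposure with compound.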
# [5] = biological target: Glucocorticoid receptor (Homo sapiens) (UniProt P04150); experiment: GR-GFP Redistribution (AID 450;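 active = compounds whose dose series gives a full or clear partial fitted curve of increased nuclear translocation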; also: potency is read from the fitted curve at half-maximal effect); settings: U2OS GR-GFP nuclear translocation, laser cytometry, 2 h
# Glucocorticoid receptor (Homo sapiens), sequence (P04150 whole entry, looked up, the tested form may be a part): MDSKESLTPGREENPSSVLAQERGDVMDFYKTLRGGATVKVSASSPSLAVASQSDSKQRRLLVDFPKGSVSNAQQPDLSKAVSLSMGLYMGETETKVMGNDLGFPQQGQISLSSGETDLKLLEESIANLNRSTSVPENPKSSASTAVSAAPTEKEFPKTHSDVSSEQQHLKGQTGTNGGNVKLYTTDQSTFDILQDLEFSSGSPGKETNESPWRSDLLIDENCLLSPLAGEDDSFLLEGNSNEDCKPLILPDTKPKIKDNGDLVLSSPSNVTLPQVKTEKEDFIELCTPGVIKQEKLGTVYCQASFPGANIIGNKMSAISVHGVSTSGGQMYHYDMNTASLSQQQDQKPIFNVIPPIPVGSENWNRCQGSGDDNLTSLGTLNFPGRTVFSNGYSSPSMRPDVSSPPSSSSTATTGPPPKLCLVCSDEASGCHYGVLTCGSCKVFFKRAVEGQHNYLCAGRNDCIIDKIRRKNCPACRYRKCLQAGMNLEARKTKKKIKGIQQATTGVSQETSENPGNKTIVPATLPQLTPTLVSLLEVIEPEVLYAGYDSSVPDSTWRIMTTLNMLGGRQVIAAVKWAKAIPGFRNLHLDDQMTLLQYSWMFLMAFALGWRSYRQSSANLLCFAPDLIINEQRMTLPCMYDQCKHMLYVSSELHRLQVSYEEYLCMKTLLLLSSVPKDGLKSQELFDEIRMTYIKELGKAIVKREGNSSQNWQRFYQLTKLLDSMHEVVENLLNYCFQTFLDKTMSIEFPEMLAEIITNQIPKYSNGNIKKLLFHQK
# [6] = biological target: Glucocorticoid receptor (Homo sapiens) (UniProt P04150); experiment: GR-EFC Redistribution (AID 451; calls by dose curve; also: potency is read from the fitted curve at half-maximal effect); settings: CHO-K1 GR-EFC translocation, beta-gal luminescence, 2 h
# Outline: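 Translocation of GR-ED fusion to nuclear EA restores b-gal, read by luminescence after 1 h room-temperature detection. Engineered CHO-K1 biosensor cells, 1,000/well, exposed 2 h at 37 C to titrations up to 46 uM final.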
# [7] = biological target: Mitogen-activated protein kinase 10 (Mus musculus) (UniProt Q61831); experiment: JNK3 AlphaScreen Assay (AID 530); settings: JNK3 lysate, c-Jun phosphorylation; series mostly up to 57.1 µM;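 also: kinase came from lysate of stimulated human HepG2 cells; signal reports phosphorylation of biotinylated GST-cJun 1-79 at Ser73 with 10 µM ATP; % is scaled to controls: 0 for no effect and ±100 for the full control effect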
# Outline: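 Kinase buffer: 20 mM Tris-HCl pH 7.6, 10 mM MgCl2, 1 mM DTT, 0.1 mM Na3VO4, 0.01% Tween-20; ATP 10 uM. Substrate biotin-GST-cJun(1-79), enzyme from activated HepG2 lysates. Detection by Ser73 phospho-antibody AlphaScreen.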
# [8] = biological target: 3',5'-cyclic-AMP phosphodiesterase 4B (Homo sapiens) (UniProt Q07343); experiment: qHTS Assay for Inhibitors of PDE-IV (AID 607; active = well fitted activation curve with a large enough effect in the main read-out, with a control signal flat, not every such curve was filed as active; also: % of control where 0% means no effect); settings: HEK293 ACTOne CNG channel cells, membrane potential fluorescence; series mostly up to 22.9 µM
# 3',5'-cyclic-AMP phosphodiesterase 4B (Homo sapiens), sequence (Q07343 whole entry, looked up): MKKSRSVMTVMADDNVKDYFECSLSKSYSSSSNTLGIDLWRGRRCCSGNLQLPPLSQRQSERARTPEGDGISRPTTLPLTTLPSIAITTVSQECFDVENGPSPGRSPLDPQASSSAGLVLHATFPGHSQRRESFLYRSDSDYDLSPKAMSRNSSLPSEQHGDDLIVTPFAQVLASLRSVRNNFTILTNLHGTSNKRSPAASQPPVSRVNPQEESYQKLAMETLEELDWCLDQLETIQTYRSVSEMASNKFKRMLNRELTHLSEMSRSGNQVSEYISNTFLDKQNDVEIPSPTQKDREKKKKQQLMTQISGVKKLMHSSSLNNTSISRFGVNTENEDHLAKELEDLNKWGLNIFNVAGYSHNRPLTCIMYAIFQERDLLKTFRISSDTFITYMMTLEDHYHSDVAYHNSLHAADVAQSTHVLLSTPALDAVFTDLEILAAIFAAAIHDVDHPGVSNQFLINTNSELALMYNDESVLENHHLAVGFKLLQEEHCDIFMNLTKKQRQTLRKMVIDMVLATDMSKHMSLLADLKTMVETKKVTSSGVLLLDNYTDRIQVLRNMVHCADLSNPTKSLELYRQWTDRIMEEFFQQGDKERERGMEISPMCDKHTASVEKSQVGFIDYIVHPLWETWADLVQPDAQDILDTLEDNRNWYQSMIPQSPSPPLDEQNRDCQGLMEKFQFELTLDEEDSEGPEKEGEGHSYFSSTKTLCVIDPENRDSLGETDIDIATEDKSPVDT
# Outline: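 HEK293 ACTOne cells with CNG channel (1000/well), endogenous PDE4; membrane potential dye, compounds up to 22.9 uM final. Fluorescence Ex 535/Em 590; RO 20-1724 (100 uM final) as reference.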
# [9] = biological target: Cytochrome P450 3A4 (Homo sapiens) (UniProt P08684); experiment: qHTS Assay for Inhibitors and Substrates of Cytochrome P450 3A4 (AID 884; active = well fitted curve in the direction sought with a large enough effect; an effect the other way counts as inactive or inconclusive; also: potency is read from the fitted curve at half-maximal effect; nearly all actives have a fitted effect of over 50% in size); settings: recombinant CYP3A4, Luciferin-PPXE luminescence; series mostly up to 57.1 µM
# Cytochrome P450 3A4 (Homo sapiens), sequence (P08684 whole entry, looked up): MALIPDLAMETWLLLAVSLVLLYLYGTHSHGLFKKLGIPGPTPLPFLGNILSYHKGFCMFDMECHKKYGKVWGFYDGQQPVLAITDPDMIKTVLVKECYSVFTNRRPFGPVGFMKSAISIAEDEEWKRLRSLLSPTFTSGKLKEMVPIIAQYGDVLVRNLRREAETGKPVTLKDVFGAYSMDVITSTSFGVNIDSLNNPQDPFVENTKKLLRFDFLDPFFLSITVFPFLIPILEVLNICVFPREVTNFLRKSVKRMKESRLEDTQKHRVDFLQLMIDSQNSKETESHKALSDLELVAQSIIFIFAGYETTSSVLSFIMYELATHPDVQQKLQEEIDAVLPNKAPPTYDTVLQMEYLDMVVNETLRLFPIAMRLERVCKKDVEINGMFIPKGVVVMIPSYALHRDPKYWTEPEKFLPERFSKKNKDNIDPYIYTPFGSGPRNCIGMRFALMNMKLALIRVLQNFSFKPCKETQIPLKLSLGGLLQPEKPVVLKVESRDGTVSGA
# Outline: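 Luminescent readout of luciferin produced by CYP3A4 (20 nM) dealkylation of Luciferin-PPXE, 25 uM (its KM). NADPH-driven reaction ran 60 min at RT after 10 min compound preincubation; data scaled to 57 uM ketoconazole as 100% inhibition.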
# [10] = biological target: Cytochrome P450 3A4 (Homo sapiens) (UniProt P08684); experiment: qHTS Assay for Activators of Cytochrome P450 3A4 (AID 885; active = well fitted curve in the direction sought with a large enough effect; an effect the other way counts as inactive or inconclusive; also: nearly all actives have a fitted effect of over 65% in size); settings: recombinant CYP3A4, Luciferin-PPXE luminescence, 60 min; series mostly up to 57.1 µM
# Outline: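 Human CYP3A4 dealkylates Luciferin-PPXE to luciferin, which luciferase detection converts to light. Substrate was at its KM (25uM), buffer 200mM KPO4, reaction 60 min at RT.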
# [11] = biological target: Cytochrome P450 2C19 (Homo sapiens) (UniProt P33261); experiment: qHTS Assay for Inhibitors and Substrates of Cytochrome P450 2C19 (AID 899; active = well fitted curve in the direction sought with a large enough effect; an effect the other way counts as inactive or inconclusive; also: potency is read from the fitted curve at half-maximal effect; nearly all actives have a fitted effect of over 60% in size); settings: recombinant CYP2C19, luciferin-H EGE luminescence; series mostly up to 57.1 µM
# Cytochrome P450 2C19 (Homo sapiens), sequence (P33261 whole entry, looked up): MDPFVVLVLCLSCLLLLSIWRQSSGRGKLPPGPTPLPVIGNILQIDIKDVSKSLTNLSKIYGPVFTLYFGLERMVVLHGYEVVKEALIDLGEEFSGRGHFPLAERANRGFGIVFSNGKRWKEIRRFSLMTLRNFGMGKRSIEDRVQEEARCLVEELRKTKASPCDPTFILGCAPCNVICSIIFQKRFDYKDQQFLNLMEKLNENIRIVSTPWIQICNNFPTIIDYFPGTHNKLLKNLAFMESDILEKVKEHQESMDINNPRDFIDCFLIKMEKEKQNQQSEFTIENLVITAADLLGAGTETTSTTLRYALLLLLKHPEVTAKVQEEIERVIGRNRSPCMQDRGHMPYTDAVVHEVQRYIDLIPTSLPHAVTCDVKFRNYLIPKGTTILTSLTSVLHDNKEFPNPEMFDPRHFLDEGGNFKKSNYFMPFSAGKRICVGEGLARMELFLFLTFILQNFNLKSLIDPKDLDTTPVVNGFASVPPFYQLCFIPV
# Outline: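 5nM enzyme + 10uM Luciferin-H EGE (=KM), 50mM KPO4; cpd pin-transferred, 10 min 37C; NADPH regen, 60 min 37C; stopped w/ luciferin detection reagent, 20 min; luminescence. Normalized to 57uM ketoconazole (AC100).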
# [12] = Confirmation and Secondary Assay for Modulators of Hemoglobin Beta Chain Splicing at IVS2 654 locus (AID 910; active = well fitted curve in the direction sought with a large enough effect; an effect the other way counts as inactive or inconclusive;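 also: HeLa cells stably carrying EGFP split by mutant beta-globin IVS2-654 intron; per-well total GFP intensity by laser scanning cytometry after 2-day treatment; % of control where 0% means no effect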); settings: HeLa EGFP-654 splicing reporter, GFP fluorescence, 48 h; series mostly up to 38.3 µM
# Outline: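 Readout: per-well total peak green fluorescence (488 nm ex, 500–520 nm em) from objects 5–250 µm, reflecting correct splicing of an EGFP-654 reporter. Compounds were applied for 2 days at 37 °C to overnight-plated HeLa EGFP-654 cells; controls were DMSO and 500 nM IVS2-654 PNA.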
# [13] = Confirmation and Secondary Assay for Modulators of Hemoglobin Beta Chain Splicing at IVS2 705 locus (AID 930; active = well fitted curve in the direction sought with a large enough effect; an effect the other way counts as inactive or inconclusive;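 also: HeLa cells stably expressing the EGFP-705 splicing reporter; GFP fluorescence per well restored by corrected splicing of the IVS2-705 intron in EGFP; % of control where 0% means no effect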); settings: HeLa EGFP-705 splicing reporter, GFP fluorescence, 48 h; series mostly up to 38.3 µM
# Outline: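 HeLa EGFP-705 reporter; 500 cells/well, o/n 37C 5% CO2; cpd 2 d; 488 ex/500-520 em laser scan; total peak GFP intensity/well. Ref: 500 nM […] antisense PNA.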
# [14] = qHTS Assay for Lipid Storage Modulators (AID 1519; calls by dose curve); settings: Drosophila S3 cells, BODIPY lipid droplet/cell ratio, laser cytometry, cells loaded with oleic acid; for activity change, negative = inhibition: at 57.5 µM (top of the series)
# Outline: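 Cells seeded at 5,000 per well were treated with compounds over a concentration series and loaded with oleic acid (400 uM, as added). Lipid droplet fluorescence (488 nm excitation, 500-530 nm channel) was read by laser-scanning cytometry and normalized to 20 uM Triacsin C.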
# [15] = biological target: Tyrosyl-DNA phosphodiesterase 1 (Homo sapiens) (UniProt Q9NUW8); experiment: Confirmation Assay for Inhibitors of Tyrosyl-DNA Phosphodiesterase (TDP1) (AID 489007; active = well fitted curve in the direction sought with a large enough effect; an effect the other way counts as inactive or inconclusive; also: potency is read from the fitted curve at half-maximal effect; nearly all actives have a fitted effect of over 40% in size); settings: recombinant human TDP1 enzymatic activity, dose-response
# Tyrosyl-DNA phosphodiesterase 1 (Homo sapiens), sequence (Q9NUW8 whole entry, looked up): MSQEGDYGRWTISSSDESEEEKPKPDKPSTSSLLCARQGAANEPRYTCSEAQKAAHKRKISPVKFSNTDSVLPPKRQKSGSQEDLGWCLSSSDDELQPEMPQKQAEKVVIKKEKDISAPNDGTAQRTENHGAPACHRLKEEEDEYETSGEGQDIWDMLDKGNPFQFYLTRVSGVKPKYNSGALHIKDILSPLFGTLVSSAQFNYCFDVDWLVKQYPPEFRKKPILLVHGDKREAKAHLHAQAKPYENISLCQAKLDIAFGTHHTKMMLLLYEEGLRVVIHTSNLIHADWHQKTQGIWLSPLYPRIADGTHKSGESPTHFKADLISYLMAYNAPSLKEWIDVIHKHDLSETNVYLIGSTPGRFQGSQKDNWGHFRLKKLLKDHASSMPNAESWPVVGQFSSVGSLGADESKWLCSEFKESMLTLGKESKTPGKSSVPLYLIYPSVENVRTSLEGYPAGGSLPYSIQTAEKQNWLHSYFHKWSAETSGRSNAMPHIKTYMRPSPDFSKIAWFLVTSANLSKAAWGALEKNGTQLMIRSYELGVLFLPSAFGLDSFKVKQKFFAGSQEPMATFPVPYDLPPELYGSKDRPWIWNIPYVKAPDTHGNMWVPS
# Outline: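 AlphaScreen read-out: streptavidin donor and anti-FITC acceptor beads (10 ug/ml) bind intact substrate, so Tdp1 removal of tyrosine-FITC lowers signal. Enzyme 1 nM, substrate 15 nM, 5 min reaction at room temperature after 15 min compound preincubation.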
# [16] = Primary qHTS for small molecule stabilizers of the endoplasmic reticulum resident proteome: Secreted ER Calcium Modulated Protein (SERCaMP) assay (AID 1508630; active = well fitted curve in the direction sought with a large enough effect; an effect the other way counts as inactive or inconclusive; also: % is scaled to controls: 0 for no effect and ±100 for the full control effect); settings: SH-SY5Y GLuc-SERCaMP (Gaussia luciferase released on ER calcium loss) secretion, thapsigargin, luminescence; series mostly up to 38.4 µM
# Outline: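 The SH-SY5Y reporter protocol was run at 3 concentrations up to 38.3 uM (primary) or 11 concentrations (follow-up): 16 h compound, 100 nM thapsigargin for 4 h, then extracellular luciferase luminescence.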
# [17] = NFAT Signaling Pathway (AID 444); settings: Jurkat NFAT-bla M1, carbachol, beta-lactamase ratio, 5 h; at 7.69 µM (top of the series) unless noted
# Outline: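 Read-out: CCF4 FRET ratio (460 nm/530 nm) after 1 h RT dye loading, used for %activity and AC50 from titration series. Cells: Jurkat NFAT-β-lactamase/M1 line, treated with compound plus 1 uM carbachol for 5 h, 37 °C.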
# [18] = biological target: Cytochrome P450 2C9 (Homo sapiens) (UniProt P11712); experiment: qHTS Assay for Inhibitors and Substrates of Cytochrome P450 2C9 (AID 883; active = well fitted curve in the direction sought with a large enough effect; an effect the other way counts as inactive or inconclusive; also: potency is read from the fitted curve at half-maximal effect; nearly all actives have a fitted effect of over 60% in size); settings: recombinant CYP2C9, luciferin-H luminescence, 60 min; series mostly up to 57.1 µM
# Cytochrome P450 2C9 (Homo sapiens), sequence (P11712 whole entry, looked up): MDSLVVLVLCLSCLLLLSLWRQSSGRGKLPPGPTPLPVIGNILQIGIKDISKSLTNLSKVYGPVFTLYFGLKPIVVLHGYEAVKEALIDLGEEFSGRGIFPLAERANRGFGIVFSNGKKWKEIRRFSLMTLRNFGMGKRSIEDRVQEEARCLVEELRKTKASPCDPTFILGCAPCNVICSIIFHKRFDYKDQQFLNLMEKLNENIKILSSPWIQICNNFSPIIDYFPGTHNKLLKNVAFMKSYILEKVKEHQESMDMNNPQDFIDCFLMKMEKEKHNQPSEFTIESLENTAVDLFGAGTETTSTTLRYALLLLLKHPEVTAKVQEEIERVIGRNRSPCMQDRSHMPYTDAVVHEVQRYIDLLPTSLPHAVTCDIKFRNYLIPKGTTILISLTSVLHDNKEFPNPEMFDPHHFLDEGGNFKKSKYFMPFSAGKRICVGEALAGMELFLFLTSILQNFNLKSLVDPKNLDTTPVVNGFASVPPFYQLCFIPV
# Outline: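 Inhibition of CYP2C9 is scored as loss of luminescence, with 57uM sulphaphenazole defining 100% inhibition. Substrate Luciferin-H is used at 100uM, equal to its KM; enzyme at 10nM in 25mM KPO4, 60 min at 37C with NADPH regeneration.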
# [19] = measured here: cell count channel max response
# [20] = measured here: lipid channel max response
Structure (SMILES),Potency [1],"activity change, negative = inhibition [2]",Potency [3],"activity, negative = inhibition [4]",Potency [5],Potency [6],outcome [7],Potency [8],Potency [9],Potency [10],Potency [11],outcome [12],outcome [13],"activity change, negative = inhibition [14]","max response [14, 19] [%]","max response [14, 20] [%]",Potency [15],Potency [16],"activity change, negative = inhibition [17]",Potency [18]
Cc1ccccc1-c1cncnc1N(C)Cc1ccco1,> 11.4 µM (inactive),-3.79% (inactive),15.8 µM (active),11.8% (inactive),> 46 µM (inactive),> 46 µM (inactive),inactive,inactive,1.58 µM (active),inactive,5.01 µM (active),inactive,inactive,8.25% (inactive),-7.61,2.41,3.16 µM (active),inactive,,
O=C(c1ccco1)N1CCC2(CC1)CCN(c1ncccn1)CC2,> 11.4 µM (inactive),-7.74% (inactive),,-7.06% (inactive),,> 46 µM (inactive),inactive,inactive,,,,,,5.72% (inactive),9.29,18.4,,inactive,-8.3% (inactive),
O=C(Nc1cccc(F)c1)N1CCCC2(CCN(C(=O)c3ccncc3)CC2)C1,> 11.4 µM (inactive),-4.33% (inactive),12.6 µM (active),,,> 46 µM (inactive),inactive,inactive,6.31 µM (active),inactive,,,,6.14% (inactive),19.3,28.5,,inactive,-19.9% (inactive),0.0794 µM (active)
O=C(Nc1ccccc1)N1CC2(CCN(C(=O)c3cccc(F)c3)CC2)C1,> 11.4 µM (inactive),13.2% (inactive),,0.524% (inactive),,> 46 µM (inactive),inactive,inactive,,,,,,5.53% (inactive),9.88,20.2,,inactive,14.3% (inactive),
O=C(c1cnccn1)N1CCC2(CC1)CN(c1ccncc1)C2,> 11.4 µM (inactive),4.42% (inactive),inactive,2.09% (inactive),,> 46 µM (inactive),,inactive,,,,,,-0.9% (inactive),-18.2,-17.9,,inactive,-19.4% (inactive),
